Results from PubChem BioAssay (EPA / NIEHS).
Activity calls are given as the source filed them. The calls were made as follows: active = hit-call score of the fitted dose curve at least 0.9, where 1 is the maximum; inactive = score below 0.9.

target: Hepatocyte nuclear factor 6 (Homo sapiens) (UniProt Q9UBC0); test: ATG_HNF6_CIS: Attagene CIS-FACTORIAL HepG2 Assay for human Hepatocyte Nuclear Factor 6 (HNF6) (AID 2282952); conditions: HepG2 Attagene cis-factorial HNF6 reporter transcription; actives raise or lower the signal
Sequence (Q9UBC0 whole entry, looked up): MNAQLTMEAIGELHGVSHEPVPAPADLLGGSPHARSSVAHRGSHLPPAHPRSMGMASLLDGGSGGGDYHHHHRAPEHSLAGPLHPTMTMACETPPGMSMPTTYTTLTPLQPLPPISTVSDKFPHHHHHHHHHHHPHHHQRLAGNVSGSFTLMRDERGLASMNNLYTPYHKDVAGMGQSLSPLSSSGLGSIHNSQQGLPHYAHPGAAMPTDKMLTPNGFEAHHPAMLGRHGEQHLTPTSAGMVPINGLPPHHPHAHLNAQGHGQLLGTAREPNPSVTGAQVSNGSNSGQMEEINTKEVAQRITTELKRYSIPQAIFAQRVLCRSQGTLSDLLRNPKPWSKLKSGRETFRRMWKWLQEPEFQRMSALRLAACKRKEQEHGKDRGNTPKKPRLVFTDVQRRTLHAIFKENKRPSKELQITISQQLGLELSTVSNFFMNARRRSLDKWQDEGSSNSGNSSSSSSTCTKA
Method in brief: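 Activity values derive from bidirectional fitting against DMSO of reporter mRNA levels, measured by capillary electrophoresis of labelled RT-PCR products from HepG2 cells exposed 24 h.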

Row | Compound | outcome
1 | Nc1ccc(Cl)cc1 | inactive
2 | Nc1ccc([N+](=O)[O-])cc1Cl | inactive
3 | OCC(F)(F)OC(F)(F)C(F)(F)OC(F)(F)C(F)(F)OC(F)(F)F | inactive
4 | O=C(O)C(F)(F)C(F)(F)C(=O)O | inactive
5 | CC(C)(C)OOC(C)(C)C | inactive
6 | Cn1[nH]nnc1=S | inactive
7 | CCOP(=S)(Oc1ccc([N+](=O)[O-])cc1)c1ccccc1 (stereo unspecified) | inactive
8 | CCOC(=O)c1ccccc1N | inactive
9 | Oc1ccccc1Br | inactive
10 | CCCCc1ccccc1 | inactive
11 | ClC(Cl)=C(c1ccc(Cl)cc1)c1ccccc1Cl | inactive
12 | OCC(F)(F)OC(F)(F)C(F)(F)OC(F)(F)C(F)(F)OC(F)(F)CO | inactive
13 | COP(=O)(O)OC | inactive
14 | Clc1ccc(Oc2ccccc2)cc1 | inactive
15 | O=C(O)C1C(C(=O)O)C2(Cl)C(Cl)=C(Cl)C1(Cl)C2(Cl)Cl (stereo unspecified) | inactive
16 | CC(O)C#N (stereo unspecified) | inactive
17 | CCN(CC)c1ccccc1 | inactive
18 | CC(C)Nc1ccc(Nc2ccccc2)cc1 | inactive
19 | OCC1CO1 (stereo unspecified) | inactive
20 | CCCCC(CC)COP(=O)(Oc1ccccc1)Oc1ccccc1 (stereo unspecified) | inactive
21 | ClC(Cl)c1ccccc1 | inactive
22 | COP(N)(=S)OC | inactive
23 | CCCCN(CCCC)N=O | inactive
24 | CC(C)(C)N(NC(=O)c1ccc(Cl)cc1)C(=O)c1ccccc1 | inactive
25 | c1ccc2c(c1)Nc1ccccc1S2 | inactive
26 | CCNc1nc(Cl)nc(NC(C)(C)C)n1 | inactive
